Sampled rows, rich in hits. Any-hit rate of the full collection: about 6.5%.
Fluor 339 460 – intrinsic fluorescence of library compounds, ex339/em460 – biochemical, MLSMR library, data from DPM-DC assay, artefact control, profiling panel; compound autofluorescence, ex339/em460 nm, NADH buffer; hits give high values; 1 = no-compound wells, NADH background; fluorescence fold increase at 10 µM; hit rate 5.5% among 65,000; AID 709;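 active means at 10 µM, mean starting fluorescence two-fold or more over control wells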;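 further: signal is the first read of a kinetic run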
MK inhibit – inhibitors of Streptococcus pneumoniae mevalonate kinase | AID 555 | inhibition, % at 10 µM | purified MK, PK/LDH-coupled NADH absorbance 340 nm | hit rate 0.48% among 65,000;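 active means ranked among the strongest by inhibition in the single 10 µM screen, a fixed top-ranked set picked for dose follow-up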
Spn DPM-DC inh – blocks S. pneumoniae diphosphomevalonate decarboxylase; purified DPM-DC, PK/LDH coupled NADH fluorescence; calls only at 10 µM; hit rate 0.49% among 65,000; AID 556;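 active means the 320 compounds with the highest percent inhibition in the single-dose primary screen, excluding strongly autofluorescent ones, cut at about 32% in these data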;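 further: kinetic rate of NADH fluorescence loss reporting ADP formed by the decarboxylase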
NADH coupling – inhibition of NAD/NADH coupling enzymes, library profiling; coupled PK/LDH NADH assays, four targets; IC50, µM (top dose mostly 10 µM); hit rate 0.02% among 65,000; AID 774;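 active means single-dose screening hits from any of four coupled enzyme assays that gave an IC50 when retested across doses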;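 further: the DPM-DC format reads NADH fluorescence rather than 340 nm absorbance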
Abs 340nm – absorbance at 340 nm; compound absorbance at 340 nm, fold over control; fold change at 10 µM; 65,000 tested, under 10 active; AID 708;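 active means at 10 µM dose, initial 340 nm absorbance at least 2 fold that of control wells; inactive means change under 2 fold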;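 further: initial absorbance extrapolated from kinetic A340 decline of NADH oxidation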
PMK inhibit – S. pneumoniae PMK inhibition. purified PMK, PK/LDH-coupled NADH absorbance 340 nm. inhibition, % at 10 µM. hit rate 0.49% among 65,000;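 active means top-ranked compounds by inhibition in the single 10 µM screen, taking a fixed number of the strongest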
Numbers stand for hits; . = inactive; / = not tested or not shown; + = active, no number; [ ] = dose if it differs, or a comment.

SMILES | Fluor 339 460 | MK inhibit | Spn DPM-DC inh | NADH coupling | Abs 340nm | PMK inhibit
CNC(=O)c1sc2nc(-c3ccc(OC)cc3)cn2c1C | . | . | . | . | . | .
CCOc1cccc(NC(=O)c2ccc(S(=O)(=O)N3CCCC3)cc2)c1 | . | . | . | . | . | .
COCCOC(=O)C1=C(C)N=C2SCCC(=O)N2C1c1cccc(Br)c1 (stereo not given) | . | . | . | . | . | .
COc1ccc(NC(=O)CSc2nc3c(c(=O)n2-c2ccc(C)cc2)SCC3)c(OC)c1 | . | . | . | . | . | .
CCOC(=O)c1sc2nc(N3CCOCC3)c3c(c2c1N)CCN(C)C3 | 3.7 | . | / | . | . | .
COc1ccc2cc3cc(C(=O)NCCN4CCN(c5ccccc5F)CC4)oc3nc2c1 | 5.1 | . | / | . | . | .
CCOC(=O)c1sc2nc(NC(=O)c3cccs3)sc2c1C | 2.1 | . | / | . | . | .
COc1ccc(OC)c2c1CCC2=O | 2.3 | . | / | . | . | .
CCOC(=O)C1=C(C)NC2=C(C(=O)CCC2)C1c1cccs1 (stereo not given) | . | . | . | . | . | .
Nc1c(C(=O)NCC2CCCO2)c2nc3ccccc3nc2n1-c1ccccc1 (stereo not given) | 4.9 | . | / | . | . | .
CCC(Oc1ccc2c(c1)C(=O)CC(C)(C)O2)C(=O)NCCN1CCCCCC1 (stereo not given) | 5.03 | . | / | . | . | .
Nc1c2c(nc3ccn(-c4ccccc4)c(=O)c13)CCCCC2 | 2.1 | . | . | . | . | .
CN1CCCN(Cc2ccccc2C(F)(F)F)CC1 | . | 57 | . | . | . | .
N=c1c(S(=O)(=O)c2ccc(Cl)cc2)cc2c(=O)n3ccccc3nc2n1CCN1CCOCC1 | 5 | / | / | . | . | .
CCSCc1nnc(SCC(=O)c2ccc(OC)cc2)n1C | . | . | . | . | . | .
Cn1c(-c2ccc(N)cc2)nc2ccccc21 | 3.9 | . | + | . | . | .
COC(=O)C1=C(C)NC(C)=C(C(=O)OC)C1c1cc2cc(C)ccc2[nH]c1=O | 2.73 | . | . | . | . | .
Cc1c(-c2ccc(F)cc2)nc(N)c(C#N)c1-c1ccco1 | 2.4 | . | . | . | . | .
COc1ccc(CN2CCCC(C(=O)N3CCCC3)C2)cc1 (stereo not given) | . | . | . | . | . | .
N=c1c(C(=O)NCc2ccccc2)cc2c(=O)n3ccccc3nc2n1CCCN1CCOCC1 | 3.7 | . | / | . | . | .
c1ccc(N2CCN(Cc3cn4cccnc4n3)CC2)cc1 | . | . | . | . | . | .
CCC(=O)N1CCN(c2ccccc2NC(=O)COc2cc(C)ccc2C(C)C)CC1 | . | . | . | . | . | .
Cc1cc(C(=O)N2CCN(Cc3ccc4c(c3)OCO4)CC2)cs1 | . | . | . | . | . | .
CCOc1nc(-c2ccccc2)ccc1-c1noc(-c2ccc(OC)c(OC)c2)n1 | . | . | +[fluoresces] | . | . | .
O=C(Nc1ccc(F)cc1)N(CCCN1CCOCC1)Cc1cc2cc3c(cc2[nH]c1=O)OCO3 | 2.7 | . | + | . | . | 27
SMILES | Fluor 339 460 | MK inhibit | Spn DPM-DC inh | NADH coupling | Abs 340nm | PMK inhibit
CCn1cc(C(=O)NCc2ccccn2)c(=O)c2cc(F)c(N3CCN(C)CC3)cc21 | . | . | . | . | . | .
N#Cc1nc(-c2ccco2)oc1N1CCN(Cc2ccccc2)CC1 | . | . | . | . | . | .
CCOC(=O)Nc1ccc2c(CN3C(=O)NC4(CCCC4)C3=O)cc(=O)oc2c1 | 3.3 | . | / | . | . | .
c1ccc(OCc2nc(-c3ccccc3)no2)cc1 | . | . | . | . | . | .
S=c1nc(C2CCCCC2)[nH][nH]1 | . | . | . | . | . | .
COc1ccc(N2CCN(CCNS(=O)(=O)c3cccc4nsnc34)CC2)cc1 | . | . | + | . | . | 33
Cc1c(C)c2ccc(OCC(=O)N(C)C)c(C)c2oc1=O | 3.68 | . | / | . | . | .
COc1ccc(-n2ccnc2SCC(=O)Nc2ccc(OC)cc2OC)cc1 | . | . | . | . | . | .
CN1C(=O)c2cccc3c(S(=O)(=O)Nc4ccccn4)ccc1c23 | . | . | . | . | . | .
CCOC(=O)N1CCC(Nc2nc3ccccc3nc2NS(=O)(=O)c2ccc(Cl)cc2)CC1 | . | . | . | . | . | .
COCC(COCCCNC(=O)Nc1ccc(Br)cc1)OC (stereo not given) | . | . | . | . | . | .
COc1ccc(-c2ccc(-c3noc(-c4ccco4)n3)c(OC)n2)cc1 | 3.7 | . | / | . | . | .
O=C(CN1CCN(Cc2ccc(Cl)cc2)C1=O)NCCN1CCCC1 | . | . | . | . | . | .
CC1=NC(C(F)(F)F)(C(F)(F)F)C2=C(CC(C)(C)CC2=O)N1Cc1ccco1 | . | . | . | . | . | .
Cc1cc(C)n(C(=O)c2ccc(C)c(S(=O)(=O)N3CCCC3)c2)n1 | . | . | . | . | . | .
Cn1c(=O)c2c(nc(Sc3n[nH]c(N)n3)n2Cc2ccccc2Cl)n(C)c1=O | . | . | . | . | . | .
CC(=O)Oc1ccc2c(C)cc(=O)[nH]c2c1 | . | . | . | . | . | .
Cc1ccc(-n2c(-c3ccncc3)nnc2-c2cccs2)cc1 | . | . | . | . | . | .
CCOc1ccc(OCc2ccc(C(=O)OCc3ccccn3)o2)cc1 | . | . | . | . | . | .
CCN1C(=O)c2cccc3c(S(=O)(=O)Nc4ccccc4OC)ccc1c23 | . | . | . | . | . | .
CCCc1nc(-c2cc3ccc(C)cc3[nH]c2=O)no1 | 2.2 | . | / | . | . | .
O=S(=O)(c1ccc(Cl)c(C(F)(F)F)c1)N1CCN(CC(O)COCC2CCCO2)CC1 (stereo not given) | . | . | . | . | . | .
c1ccc(Cn2nnc3c(N4CCc5ccccc54)ncnc32)cc1 | 4.3 | . | / | . | . | .
COc1ccc(-c2oc3ncn4nc(Cc5ccccc5)nc4c3c2-c2ccc(OC)cc2)cc1 | 2.4 | . | / | . | . | .
N#Cc1nc(-c2ccc(OCc3ccccc3)cc2)oc1NCc1ccco1 | 2.4 | . | . | . | . | .
SMILES | Fluor 339 460 | MK inhibit | Spn DPM-DC inh | NADH coupling | Abs 340nm | PMK inhibit
CN(Cc1ccccc1)Cc1c[nH]c2ccccc12 | . | . | . | . | . | .
CCCCc1cc(=O)oc2cc(C)c(CN3CCCC3)c(O)c12 | . | . | . | . | . | .
COc1ccc2c(c1OC)C(=O)N1C(C(=O)O)Cc3c([nH]c4ccccc34)C21 (stereo not given) | 2.2 | . | . | . | . | .
Cn1c(=O)c2c(-c3ccccc3)n3c4ccccc4ncc3c2n(C)c1=O | 3.9 | . | / | . | . | .
COc1cc2c(cc1NC(=O)CSc1nnnn1-c1ccccc1)oc1ccccc12 | 2.2 | . | . | . | . | .
Cc1cccc(CN2CCN(c3ccccn3)CC2)c1 | . | 48 | . | . | . | .
COc1cc(C(=O)N2CCN(Cc3ccccc3C(F)(F)F)CC2)cc(OC)c1OC | . | 45 | . | . | . | .
CCN1C(=O)c2cccc3c(S(=O)(=O)NCCCN4CCOCC4)ccc1c23 | 3.9 | . | . | . | . | .
O=C(O)CCNc1ccc2c(c1)OCCO2 | . | . | . | . | . | .
CCn1c2ccccc2c2cc(/C=N/n3cnnc3)ccc21 | 5 | . | / | . | . | .
CC(Sc1nnc(-c2cc3ccccc3o2)n1-c1ccccc1)C(=O)O (stereo not given) | . | . | . | . | . | .
